Assay results taken from PubChem BioAssay (NCATS).

Experiment: High-throughput drug toxicity screening in the BPDCN cell line Cal-1 (AID 1224825);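 note: cells exposed to compounds for 48 h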
Conditions: Cal-1 BPDCN cell viability, qHTS; at 45.8 µM (top of the series) unless noted
How it was run: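 500 Cal-1 cells/well, RPMI + glutamine + 10% FBS (phenol red-free); cpd added by pin tool; 48 h, 37C, 5% CO2; CTG 15 min RT, lumi read. Normalised: DMSO 100%, bortezomib 9.2 uM 0%.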

Row | Structure (SMILES) | viability (% of control)
1 | O=c1[nH]cc(F)c(=O)[nH]1 | 29.1%
2 | Clc1ccc(C(c2ccccc2Cl)C(Cl)Cl)cc1 (centres undefined) | 18.1%
3 | COc1ccc(CCN(C)CCCC(C#N)(c2ccc(OC)c(OC)c2)C(C)C)cc1OC (centres undefined) | 105% [at 92.2 µM]
4 | CN1CCN2c3ccccc3Cc3ccccc3C2C1 (centres undefined) | 91.5%
5 | Cc1ccc(-c2cc(C(F)(F)F)nn2-c2ccc(S(N)(=O)=O)cc2)cc1 | 90.2%
6 | CN(C)c1nc(N(C)C)nc(N(C)C)n1 | 106%
7 | CN(C)CCOC(c1ccccc1)c1ccccc1 | 38.8%
8 | CCOC(=O)Nc1ccc(NCc2ccc(F)cc2)nc1N | 96.5%
9 | CN1C(C(=O)Nc2ccccn2)=C(O)c2ccccc2S1(=O)=O | 8.08%
10 | CN1CCN(C2=Nc3cc(Cl)ccc3Nc3ccccc32)CC1 | 83.1%
11 | Cn1ccc2cc3c(cc21)CCN3C(=O)Nc1cccnc1 | 69.5%
12 | CN1CCC(=C2c3ccccc3CC(=O)c3sccc32)CC1 | 23.6%
13 | CC(C)Cc1ccc(C(C)C(=O)O)cc1 (centres undefined) | 113% [at 23.2 µM]
14 | CCOC(=O)c1ncn2c1CN(C)C(=O)c1cc(F)ccc1-2 | 17.4%
15 | Cc1cc(C(C)(C)C)c(O)c(C)c1CC1=NCCN1 | 110%
16 | OCCN(CCO)c1nc(N2CCCCC2)c2nc(N(CCO)CCO)nc(N3CCCCC3)c2n1 | 95.3%
17 | CC12CC3CC(C)(C1)CC(N)(C3)C2 | 17.7%

Row | Structure (SMILES) | viability (% of control)
18 | OCCN1CCN(CCCN2c3ccccc3Sc3ccc(C(F)(F)F)cc32)CC1 | 6.77%
19 | CN1CCC(=C2c3ccccc3C=Cc3ccccc32)CC1 | 35%
20 | Cn1c(=O)c2[nH]cnc2n(C)c1=O | 96.4%
21 | Nc1ccn([C@H]2CC[C@@H](CO)O2)c(=O)n1 | 102%
22 | Cc1cn([C@H]2C[C@H](N=[N+]=[N-])[C@@H](CO)O2)c(=O)[nH]c1=O | 78.5%
23 | CC(C(=O)O)c1cccc(C(=O)c2ccccc2)c1 (centres undefined) | 103%
24 | COc1cc2nc(N3CCN(C(=O)c4ccco4)CC3)nc(N)c2cc1OC | 5.38%
25 | COc1cc2nc(N3CCN(C(=O)C4COc5ccccc5O4)CC3)nc(N)c2cc1OC (centres undefined) | 8.05%
26 | Nc1nnc(-c2cccc(Cl)c2Cl)c(N)n1 | 36.7%
27 | CN1CCN(CCCN2c3ccccc3Sc3ccc(Cl)cc32)CC1 | 22.7%
28 | C[C@H]1c2cccc(O)c2C(O)=C2C(=O)[C@]3(O)C(O)=C(C(N)=O)C(=O)[C@@H](N(C)C)[C@@H]3[C@@H](O)[C@@H]21 | 19.9%
29 | NC12CC3CC(CC(C3)C1)C2 | 9.3%
30 | CC1(C)O[C@H]2CC(=O)OC[C@]23[C@H]2CC[C@@]4(C)[C@H](c5ccoc5)OC(=O)[C@H]5O[C@]54[C@]2(C)C(=O)C[C@@H]13 | 118%
31 | CN(CCOc1ccc(NS(C)(=O)=O)cc1)CCc1ccc(NS(C)(=O)=O)cc1 | 112%
32 | Clc1ccccc1C(c1ccccc1)(c1ccccc1)n1ccnc1 | 74%
33 | CCc1cccc2c3c([nH]c12)C(CC)(CC(=O)O)OCC3 (centres undefined) | 128%
34 | NCCCCCC(=O)O | 130%
